An excerpt weighted towards active compounds, which were near 2.1% of everything screened.
aSyn yeast inh = alpha-synuclein toxicity inhibition in yeast; Yeast expressing alpha-synuclein, growth rescue, BacTiter-Glo, 24 h; AID 652106; Potency, µM (series often up to 46.1 µM), inactives show at the highest dose growth rescue (activation), usual class: activators; actives 0.14% (n = 370,000); note: % of control where 0% means no effect; nearly all actives have a fitted effect of over 65% in size
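Galactose-induced alpha-syn yeast (OD600=0.02, raffinose-pregrown) + pinned cpd, 24 hr, 30 deg C; growth by BacTiter-Glo luminescence. Growth restoration scores as activation.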
FUS yeast rescue = FUS proteinopathy suppression in yeast. S. cerevisiae FUS-expressing, growth rescue, OD600, 24 h. Potency, µM (doses to about 76.6 µM), actives largely listed as activators. actives 0.24% (n = 390,000). AID 1347120;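 note: plate controls were DMSO vehicle for no effect and reference control for full effect; nearly all actives have a fitted effect of over 55% in size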
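Quantitative HTS measuring growth restoration of FUS-toxic yeast. Galactose-induced cells (OD 0.005) were exposed 24hr at 30C to compounds at several concentrations, then absorbance at 600 nm was recorded.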
TDP-43 yeast inh = TDP-43 toxicity inhibition in yeast; TDP-43 expressing yeast growth rescue, BacTiter-Glo, 24 h; Potency, µM (top dose mostly 46.1 µM), for inactives: top-dose growth rescue (activation), usual class: activators; actives 1.8% (n = 410,000); AID 652104; note: % of control where 0% means no effect; nearly all actives have a fitted effect of over 50% in size
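Luminescence from BacTiter-Glo reports growth of TDP-43-expressing yeast after 24 hr at 30 deg C with compound. Cells were raffinose-pregrown to mid-log, then seeded in galactose medium at OD600=0.02.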
Abeta rescue = A-beta toxicity reversal in yeast; yeast expressing A-beta42, growth rescue, OD600, 48 h; response scale: 0% DMSO, 100% iron-clioquinol control; Potency, µM (doses to about 46.1 µM), most hits filed as activators; actives 0.063% (n = 410,000); AID 1347071; note: nearly all actives have a fitted effect of over 55% in size
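Yeast A-beta toxicity model in growth medium with pinned compounds, 48 h at 30 C; growth read as absorbance at 600 nm. Normalized to FeCl3/clioquinol equimolar mix (positive) and DMSO (negative).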
An asterisk follows results filed as active. Calls come from the whole dose curve; as a rule, active = well fitted curve in the direction sought with a large enough effect; inconclusive = small, poorly fitted or top-dose-only effect, or another doubt; inactive = no such curve, though single readings can be large; an effect the other way counts as inactive or inconclusive. Potency is the fitted concentration of half-maximal effect.

What do the screens show for `Cc1cccc(CS(=O)(=O)c2ncc(Cl)c(C(=O)NCc3ccccc3)n2)c1`?
aSyn yeast inh: 19%; FUS yeast rescue: inactive; TDP-43 yeast inh: 7.9µM*; Abeta rescue: inactive

What do the screens show for `C=CCn1c(SCC(=O)Nc2cc3oc4ccccc4c3cc2OC)nnc1-c1cnccn1`?
aSyn yeast inh: 2%; FUS yeast rescue: inactive; TDP-43 yeast inh: 17%; Abeta rescue: inactive

How did Cc1snc(SCC(=O)c2ccc([N+](=O)[O-])cc2)c1C#N do in these assays?
aSyn yeast inh: 2%; FUS yeast rescue: inactive; TDP-43 yeast inh: 22µM*; Abeta rescue: inactive

How did Cc1ccc(-c2ccc(=O)n(CC(=O)NCCc3ccc(Cl)cc3)n2)cc1 do in these assays?
FUS yeast rescue: inactive; TDP-43 yeast inh: 22µM*; Abeta rescue: inactive

How did Cn1c(SCc2ccc(F)cc2)nnc1-c1cnccn1 do in these assays?
aSyn yeast inh: 6%; FUS yeast rescue: inactive; TDP-43 yeast inh: 10%; Abeta rescue: inactive

How did Cc1ccc(Cl)cc1N1CCN(C(=O)c2cc3ccc4cccnc4c3[nH]2)CC1 do in these assays?
FUS yeast rescue: inactive; TDP-43 yeast inh: 20µM*; Abeta rescue: inactive

What do the screens show for `CN(C)c1ccc(/C=C/c2nc3ccccc3s2)c(Cl)c1`?
aSyn yeast inh: -15%

What do the screens show for `CC1(C)N=C(SCc2ccc(F)cc2)c2ccccc2N1`?
FUS yeast rescue: inactive; TDP-43 yeast inh: 11µM*; Abeta rescue: inactive

How did CC1CCN(C2=NC(=O)/C(=C/c3cccc(O)c3)S2)CC1 do in these assays?
aSyn yeast inh: 5%; FUS yeast rescue: inactive; TDP-43 yeast inh: 14%; Abeta rescue: inactive

What do the screens show for `C=CCn1c(C)cc(C(=O)COC(=O)c2cncc(Br)c2)c1C`?
aSyn yeast inh: 19%; FUS yeast rescue: inactive; TDP-43 yeast inh: 20µM*; Abeta rescue: inactive

Results for CCN(Cc1ccccc1)C(=O)c1cnn(-c2ccc(F)cc2)c1-n1cccc1 ?
aSyn yeast inh: 8%; FUS yeast rescue: inactive; TDP-43 yeast inh: 35µM*; Abeta rescue: inactive

How did COc1ccccc1Cc1c(-c2ccco2)nc2c3ccccc3ccn12 do in these assays?
aSyn yeast inh: 1%; FUS yeast rescue: inactive; TDP-43 yeast inh: 22µM*; Abeta rescue: inactive

Results for COC(=O)c1ccccc1NC(=O)NCc1ccc2c(c1)CCN2C(=O)c1ccccc1 ?
FUS yeast rescue: inactive; TDP-43 yeast inh: inconclusive; Abeta rescue: inactive

What do the screens show for `COc1cc(C(O)c2nc(-c3cccc(C(C)C)c3)cs2)ccc1F` (stereo unspecified)?
aSyn yeast inh: -20%; FUS yeast rescue: inactive; TDP-43 yeast inh: 22µM*; Abeta rescue: inactive

Results for CN(C(=O)c1ccc(-c2nn(C)c(=O)c3ccccc23)cc1)c1ccccc1 ?
FUS yeast rescue: inactive; TDP-43 yeast inh: 14µM*; Abeta rescue: inactive

What do the screens show for `Cc1cc(C)cc(Nc2c3c(nc4ncnn24)CCC3)c1`?
aSyn yeast inh: inconclusive; FUS yeast rescue: inactive; TDP-43 yeast inh: inconclusive; Abeta rescue: inactive

Results for COc1ccc(CCNc2ncnc3c2c(-c2ccccc2)cn3-c2ccc(F)cc2)cc1OC ?
FUS yeast rescue: inconclusive; TDP-43 yeast inh: inconclusive; Abeta rescue: inactive

What do the screens show for `CC(=O)Nc1ccc(NS(=O)(=O)c2cccc3ccccc23)cc1`?
aSyn yeast inh: 3%; FUS yeast rescue: inactive; TDP-43 yeast inh: 2%; Abeta rescue: inactive

Results for O=C(Nc1c(O)c2ccccc2oc1=O)c1ccccc1Cl ?
FUS yeast rescue: inactive; TDP-43 yeast inh: 2.5µM*; Abeta rescue: inactive

What do the screens show for `Cc1ccc(Nc2c3c(nc4nncn24)CCC3)cc1C`?
FUS yeast rescue: inactive; TDP-43 yeast inh: inconclusive; Abeta rescue: inactive

How did O=C(c1ccco1)N1CCN(S(=O)(=O)c2c(Cl)cccc2Cl)CC1 do in these assays?
aSyn yeast inh: 8%; FUS yeast rescue: inactive; TDP-43 yeast inh: 16µM*; Abeta rescue: inactive

What do the screens show for `Oc1c(Cl)cc(Cl)cc1/C=N/Nc1ncc(Br)cn1`?
aSyn yeast inh: 1µM*; FUS yeast rescue: inactive; TDP-43 yeast inh: -1%; Abeta rescue: inactive

How did CNC(=O)COC(=O)/C=C/c1nc2ccccc2s1 do in these assays?
aSyn yeast inh: 7%; FUS yeast rescue: inactive; TDP-43 yeast inh: 16µM*; Abeta rescue: inactive

What do the screens show for `COc1ccc(C2CC(O)(c3ccccc3)Oc3cc(OC)ccc32)cc1` (stereo unspecified)?
aSyn yeast inh: inconclusive; FUS yeast rescue: inactive; TDP-43 yeast inh: 20µM*; Abeta rescue: inactive

How did C#CCOCCOCCOCCNc1nc(N2CCN(C(=O)CCCCCCCCCCNC(=O)[C@H](CCCCN)n3cc(C[C@@H](C)CC)nn3)CC2)nc(N2CCN(C(=O)CCCCCCCCCCNC(=O)[C@H](CCCCN)n3cc(C[C@@H](C)CC)nn3)CC2)n1 do in these assays?
aSyn yeast inh: -75%; FUS yeast rescue: inconclusive; TDP-43 yeast inh: -90%; Abeta rescue: inactive

How did Nc1[nH]c2cc(C(F)(F)F)ccc2c1C(=O)N1CCN(CCc2ccccc2)CC1 do in these assays?
FUS yeast rescue: inactive

What do the screens show for `O=S(=O)(NCc1ccc(F)cc1)c1ccc(Br)cc1Br`?
aSyn yeast inh: 20µM*; FUS yeast rescue: inactive; TDP-43 yeast inh: 22µM*; Abeta rescue: inactive

How did CC(C)c1ccc(NC(=O)c2cc([N+](=O)[O-])ccc2N2CCOCC2)cc1 do in these assays?
aSyn yeast inh: -6%; FUS yeast rescue: inconclusive; TDP-43 yeast inh: 30%; Abeta rescue: inconclusive

What do the screens show for `Cc1cccc(N2CCN(C(=O)c3cc4c(=O)[nH]c5ccc(C)cc5c4s3)CC2C)c1` (stereo unspecified)?
FUS yeast rescue: inactive; TDP-43 yeast inh: -6%; Abeta rescue: inactive

Results for OC(c1ccccc1)c1nc(-c2cc(F)cc(F)c2)cs1 (stereo unspecified) ?
aSyn yeast inh: 18%; FUS yeast rescue: inactive; TDP-43 yeast inh: inconclusive; Abeta rescue: inactive

Results for O=S(=O)(c1ccc(F)cc1)N1CCC(c2nc3ccccc3o2)CC1 ?
FUS yeast rescue: inactive

How did Cc1cccc(-n2c3nc(=O)n(C)c(=O)c-3cc3c(Cl)cccc32)c1C do in these assays?
FUS yeast rescue: inactive; TDP-43 yeast inh: 7%; Abeta rescue: inactive

Results for C=Cc1ccc(Cn2c(=O)n(-c3ccccc3C)c(=O)c3c4c(sc32)CN(C(C)=O)CC4)cc1 ?
FUS yeast rescue: inconclusive; TDP-43 yeast inh: inconclusive; Abeta rescue: inactive

Results for COc1ccc(CNC(=O)O[C@H]2CC[C@@]34CCCN3C(=O)CCC[C@H]4C2)cc1OC ?
FUS yeast rescue: inactive

How did Cc1ccnc(NC(=O)Cc2ccc(-c3ccccc3)cc2)c1 do in these assays?
aSyn yeast inh: 5%; FUS yeast rescue: inactive; TDP-43 yeast inh: 14µM*; Abeta rescue: inactive

How did CCCCc1ccc(NC(=S)N2CCCC2)cc1 do in these assays?
aSyn yeast inh: -18%; FUS yeast rescue: inactive; TDP-43 yeast inh: 21%; Abeta rescue: 11µM*

What do the screens show for `Cc1nc2ccc(NC(=O)Cc3ccc4c(c3)OCCO4)cc2s1`?
aSyn yeast inh: -49%; TDP-43 yeast inh: 3.5µM*; Abeta rescue: inactive

How did COc1ccccc1NS(=O)(=O)c1ccc(OC)c(OC)c1 do in these assays?
aSyn yeast inh: 0%; FUS yeast rescue: inactive; TDP-43 yeast inh: 19%; Abeta rescue: inactive

Assay outcomes (PubChem)
